# Laboratory results: ChEMBL document CHEMBL3433997, “St. Jude Leishmania screening dataset” (2016)
# Legend:
# Format in all cases: functional
# [1] = target: Solute carrier family 2, facilitated glucose transporter member 1 (Homo sapiens) (UniProt P11166); test: ST_JUDE_LEISH: Cytotoxicity at 2uM final concentration against transgenic Leishmania Mexicana promastigotes LmGLUT1 that are glucose transport deficient and complemented with the human glucose transporter GLUT1. Activity is measured by DNA content using SYBR green in vitro
# Sequence of Solute carrier family 2, facilitated glucose transporter member 1 (Homo sapiens) (P11166 whole entry): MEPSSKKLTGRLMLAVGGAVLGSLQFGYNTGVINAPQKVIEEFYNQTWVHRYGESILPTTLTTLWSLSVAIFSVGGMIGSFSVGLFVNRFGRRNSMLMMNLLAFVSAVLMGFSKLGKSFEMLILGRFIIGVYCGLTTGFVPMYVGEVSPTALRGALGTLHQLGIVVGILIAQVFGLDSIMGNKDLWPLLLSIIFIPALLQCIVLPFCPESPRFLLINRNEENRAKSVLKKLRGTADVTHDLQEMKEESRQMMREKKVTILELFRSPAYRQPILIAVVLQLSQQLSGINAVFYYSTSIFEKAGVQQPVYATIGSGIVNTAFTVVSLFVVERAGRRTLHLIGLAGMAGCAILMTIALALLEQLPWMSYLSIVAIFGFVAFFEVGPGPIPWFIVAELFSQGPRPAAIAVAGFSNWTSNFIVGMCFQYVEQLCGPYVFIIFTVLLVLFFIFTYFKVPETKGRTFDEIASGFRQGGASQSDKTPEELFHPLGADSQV
# [2] = target: Hexose transporter 1 (Plasmodium falciparum) (UniProt O97467); test: ST_JUDE_LEISH: Cytotoxicity at 2uM final concentration against transgenic Leishmania Mexicana promastigotes LmPfHT that are glucose transport deficient and complemented with the Plasmodium falciparum hexose transporter. Activity is measured by DNA content using SYBR green in vitro
# [3] = target: Glucose transporter (Leishmania mexicana) (UniProt O61059); test: ST_JUDE_LEISH: Cytotoxicity at 2uM final concentration against transgenic Leishmania Mexicana promastigotes LmGT2 that are glucose transport deficient and complemented with the L. Mexicana glucose transporter 2. Activity is measured by DNA content using SYBR green in vitro
Structure (SMILES),inhibition [1] [%],inhibition [2] [%],inhibition [3] [%]
COc1cc(F)c2ncc(Cl)c(CCN3CCC(NCc4cc5c(cn4)OCCO5)CC3)c2c1,28.4,41.5,55.4
O=C(NCCc1ccc(Cl)c(Cl)c1)c1ccc(CNC(=O)c2ccc(O)c(-c3ccc(Cl)c(Cl)c3)c2)cc1,0.99,1.15,1.06
COc1cc(Cc2cnc(N)nc2N)cc(OCCCCc2ccc([N+](=O)[O-])cc2)c1OC,-1.12,-1.89,1.51
Nc1nc(N)c2c(n1)CCc1cc(Br)ccc1-2,1.65,4.52,2.4
CCOc1cc2ncnc(Nc3cc(Cl)c(Cl)c(Cl)c3)c2cc1OCC,0.38,1.95,1.59
O=C1c2ccccc2-n2c1nc1ccccc1c2=O,-2.52,-2.55,-3.28
Cn1cncc1-c1ccc2ncnc(Nc3ccc(OCc4ccccc4)cc3)c2c1,0.55,1.48,0.29
CCCCCCNC(=O)C1Cc2c([nH]c3ccc(C)cc23)C2(CCN(CCc3ccccc3)CC2)N1 (centres undefined),0.36,1.61,3.44
O=C(Nc1cccc([N+](=O)[O-])c1)Nc1cccc(C(F)(F)F)c1,1.48,1.8,2.9
Nc1c2c(nc3ccc(C(=O)Nc4ccc(Br)cc4)cc13)CCCC2,5.71,6.08,2.67
CO/C(=C\C=C\c1cc2cc(Cl)c(Cl)cc2[nH]1)C(=O)NCCCCN1CCN(c2ccccc2OC)CC1,3.1,2.16,1.91
COc1ccc2nccc([C@@H](O)CN3CCC(NCCOc4ccccc4C#N)CC3)c2c1,4.87,2.43,6.46
CC(C)c1ccc2oc(-c3ccc(NC(=O)c4ccc([N+](=O)[O-])o4)cc3)nc2c1,10.9,10.2,4.26
CN(C)CCn1cc(C(=O)c2cc(Cl)ccc2O)cc1-c1nc2ccccc2c(=O)[nH]1,0.7,-0.71,-2.96
Cn1nccc1C(=O)NCCNCc1ccc(-c2cccc(-c3nc4cc(C(F)(F)F)ccc4[nH]3)c2)cc1,0.63,1.93,2.51
Cc1cc(C)cc(N2C(N)=NC(N)=NC2(C)C)c1,7.13,5.93,5.97
O=C(/C=C/c1ccc(Cl)c(Cl)c1)NCCCCCN1CCC(NC(=O)Nc2ccc(Oc3ccccc3)cc2)C1 (centres undefined),2.36,1.54,0.16

Structure (SMILES),inhibition [1] [%],inhibition [2] [%],inhibition [3] [%]
CCN(CC)CCCC(C)Nc1ccnc2ccc(-c3ccccc3)cc12 (centres undefined),-0.2,-0.17,1.04
CC(=O)Nc1ccc(C(=O)Nc2cccc(-c3csc(-c4nc5ccccc5[nH]4)c3)c2)cn1,0.54,1.56,-0.51
COc1ccc(CN2CCC(NCc3cccc(C(F)(F)F)c3)CC2)cc1,13.2,4.48,9.6
COCn1ncc2cc(-c3cccc(NC(=O)c4csc(NC(C)=O)n4)c3)ccc21,3.31,1.44,2.05
CC(C)(C)CNCC(C)(C)c1nc(-c2ccc(Cl)c(O)c2)c(-c2ccncc2)[nH]1,-1.13,0,-1.37
c1cc(CNC2Cc3ccccc3C2)cc(-c2cnc(N3CCNCC3)nc2)c1,0.76,2.77,1.2
COc1ccc(OCCn2cc(C(=O)c3ccco3)c3ccccc32)cc1,3.1,1.5,2.42
O=C(Nc1cccc(-c2cccc(-c3ccc(F)cc3)n2)c1)c1ccc([N+](=O)[O-])o1,9.83,11.4,1.35
CN1CCN(CCCN(Cc2ccc(-c3cccc(CNCc4ccc5c(c4)OCO5)c3)cc2)C(=O)NC2CCCCC2)CC1,4.38,1.35,0.88
CN(C)c1ccc(/N=C2/N/C(=N/c3ccc(N(C)C)cc3)c3ccccc32)cc1,4.81,6.38,3.25
CC(CN(C)C)C(=O)Nc1ccc(-c2csc(-c3nc4ccccc4[nH]3)c2)cc1 (centres undefined),0.09,3.49,3.09
CC(C)(C)c1ccc(O)c(CNC2CCCCC2)c1,4.48,3.36,3.1
O=C(Nc1ccc(CN2CCN(S(=O)(=O)c3cccc(Cl)c3)CC2)cc1)c1cccs1,3.93,2.08,1.17
O=C(C=Cc1ccc(Cl)c(Cl)c1)NCCCCCN1CCCC(CCCNS(=O)(=O)c2cccc3cccnc23)C1 (centres undefined),5.85,5.36,-0.71
O=C(NCCN1CCOCC1)c1ccc(O)c(-c2cccc(C(F)(F)F)c2)c1,0.48,1.53,2.43
N#CC(c1ccc(Cl)cc1)c1ccc2c(C(F)(F)F)cc(C(F)(F)F)nc2n1 (centres undefined),2.34,2.87,0.92
